From PubChem BioAssay
BLM helicase inh = qHTS Assay for Inhibitors of Bloom's syndrome helicase (BLM). RecQ-like DNA helicase BLM (Homo sapiens), P54132. recombinant BLM DNA unwinding, fluorescence dequenching. Potency, µM (top dose mostly 56.1 µM), for the others: at the top dose activity change, negative = inhibition, hits mostly inhibitors. 350,000 tested, 0.2% active;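 also: plate controls were vehicle for no effect and no enzyme for full effect; nearly all actives have a fitted effect of over 35% in size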
Lamin A splicing = qHTS Assay for Modulators of Lamin A Splicing; HeLa LMNA splicing GFP/RFP minigene ratio, 48 h; 200,000 tested, 0.01% active; Potency, µM (top dose mostly 46.1 µM), without a hit: top-dose ratio change, negative = inhibition, usual class: inhibitors; AID 1487, 2009; active = well fitted inhibition curve with a large enough effect in the signal ratio, with a control signal flat, not every such curve was filed as active; inconclusive = small, poorly fitted or top-dose-only effect, or effect the other way, or a change in a side signal; the % refers to the signal ratio
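S3 HeLa cells stably expressing lamin A-EGFP splicing minigene plus DsRed2, 600 cells/well, 48 h compound exposure at 37C. Laser-scanning cytometry; analysed as GFP (500-530 nm)/RFP (575-640 nm) total intensity ratio; 0.5% DMSO vehicle.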
APE1 inh = qHTS Assay for Inhibitors of the Human Apurinic/apyrimidinic Endonuclease 1 (APE1); Potency, µM (doses to about 65.8 µM), for inactives: at the highest dose activity change, negative = inhibition, usual class: inhibitors; DNA repair nuclease/redox regulator APEX1 (Homo sapiens), P27695; recombinant APE1, TAMRA/BHQ-2 abasic DNA cleavage fluorescence; 350,000 tested, 0.35% active;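 also: plate controls were vehicle for no effect and reference inhibitor for full effect; nearly all actives have a fitted effect of over 55% in size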
Target sequence (P27695 whole entry, looked up): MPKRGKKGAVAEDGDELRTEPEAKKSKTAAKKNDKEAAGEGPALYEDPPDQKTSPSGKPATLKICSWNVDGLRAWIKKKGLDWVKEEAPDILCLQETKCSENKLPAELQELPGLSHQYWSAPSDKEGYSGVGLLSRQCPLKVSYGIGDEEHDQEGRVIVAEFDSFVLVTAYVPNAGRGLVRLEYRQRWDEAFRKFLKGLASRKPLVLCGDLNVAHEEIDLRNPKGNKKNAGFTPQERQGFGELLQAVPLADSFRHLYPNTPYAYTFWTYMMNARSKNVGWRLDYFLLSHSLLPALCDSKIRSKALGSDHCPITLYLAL
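Compound pre-exposure to 0.75 nM APE1, 15 min at ambient temperature. Reaction initiated with 50 nM TAMRA/BHQ-2 THF substrate, read immediately in kinetic mode, 525 nm excitation, 598 nm emission.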
GCN5L2 inh = qHTS Assay for Inhibitors of GCN5L2 | Histone acetyltransferase KAT2A (Homo sapiens), Q92830 | GCN5L2 HAT assay, ThioGlo1 CoA-SH fluorescence | Potency, µM (highest dose often 58.9 µM), without a hit: at the highest dose activity change, negative = inhibition, most hits filed as inhibitors | 390,000 tested, 0.21% active
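Titration-based screen in which CoA formation is detected via maleimide probe ThioGlo1 (50uM) turning fluorescent on thiol reaction; substrates H3(1-25) 75uM and acetyl-CoA 70uM, GCN5L2 20nM, 20 min incubation at room temperature.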
TDP1 inh = qHTS Assay for Inhibitors of Tyrosyl-DNA Phosphodiesterase (TDP1). Tyrosyl-DNA phosphodiesterase 1 (Homo sapiens), Q9NUW8. recombinant TDP1, AlphaScreen DNA substrate cleavage. Potency, µM (doses to about 130 µM), without a hit: top-dose activity change, negative = inhibition, hits mostly inhibitors. 350,000 tested, 0.28% active. AID 485290, 2010; also: nearly all actives have a fitted effect of over 40% in size
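Enzyme-compound mixtures sat 15 min at room temperature, followed by a 5 min reaction with 15 nM final substrate and 10 min with AlphaScreen beads. Recombinant human Tdp1 was used at 1 nM final.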
RECQ1 inh-1 = qHTS Assay for Inhibitors of RecQ-Like Dna Helicase 1 (RECQ1) | 240,000 tested, 0.54% active | RECQ1 DNA unwinding, red fluorescence kinetic read | AID 2549, 2010 | Potency, µM (series often up to 57.3 µM), for inactives: at the top dose activity, negative = inhibition, usual class: inhibitors | ATP-dependent DNA helicase Q1 (Homo sapiens), P46063;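 also: plate controls were vehicle for no effect and no enzyme for full effect; nearly all actives have a fitted effect of over 30% in size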
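50 nM RECQ1T1 preincubated 15 min with compound in Tris pH 8.0 buffer with MgCl2, DTT, Tween-20 and 2.5 ug/ml poly(dI-dC); started with 200 nM TAMRA/BHQ-2 forked duplex and 2 mM ATP. Unwinding read as fluorescence (525/598 nm), two reads 2 h apart.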
RECQ1 inh conf = Confirmation qHTS Assay for Inhibitors of RecQ-Like Dna Helicase 1 (RECQ1); shares compounds with RECQ1 inh-1; RECQ1 helicase DNA unwinding, fluorescence; Potency, µM (top dose mostly 229 µM), for inactives: at the top dose activity change, negative = inhibition, most hits filed as inhibitors; 610 tested, 28% active; AID 2708, 2010; also: nearly all actives have a fitted effect of over 45% in size
ADP FP counter = Counterscreen for RECQ1 Inhibitors: ADP Fluorescence Polarization Displacement Assay; shares compounds with RECQ1 inh-1; ADP fluorescence polarization displacement counterscreen; Potency, µM (titrated, usually from 228 µM), inactives show at the highest dose activity change, negative = inhibition, usual class: inhibitors; 530 tested, 27% active; AID 2711, 2010; also: nearly all actives have a fitted effect of over 45% in size
RECQ1 inh-2 = Confirmation qHTS Assay for Inhibitors of RecQ-Like Dna Helicase 1 (RECQ1) - Round 2 Cherry Picks. shares compounds with RECQ1 inh-1. recombinant RECQ1 DNA unwinding, red fluorescence. Potency, µM (highest dose often 119 µM), for inactives: top-dose activity, negative = inhibition, hits mostly inhibitors. 1,100 tested, 15% active. AID 504841, 2011; also: nearly all actives have a fitted effect of over 50% in size
The depositor's hits bear a star; i = inactive; ? = inconclusive; · = not tested or not shown; [ ] = another dose, or the depositor's remark. Shown are actives, neighbours in structure and some others; about 0.9% of the full set was active somewhere. Unless noted, calls follow the shape of the dose curve; as a rule, active = well fitted curve in the direction sought with a large enough effect; inconclusive = small, poorly fitted or top-dose-only effect, or another doubt; inactive = no such curve, though single readings can be large; an effect the other way counts as inactive or inconclusive. Unless noted, % is scaled to controls: 0 for no effect and ±100 for the full control effect; potency is read from the fitted curve at half-maximal effect.

SMILES	BLM helicase inh	Lamin A splicing	APE1 inh	GCN5L2 inh	TDP1 inh	RECQ1 inh-1	RECQ1 inh conf	ADP FP counter	RECQ1 inh-2
COc1cccc(-n2c(SCc3cc(=O)oc4cc(O)c(O)cc34)nc3ccccc3c2=O)c1	10µM*	-15%	10µM*	?	-3%	25µM*	·	·	13µM*
CCCN1C(=O)/C(=C\C=C2\N(CC)c3ccccc3C2(C)C)SC1=S	-2%	·	5%	-22%	6%	i	·	·	·
CC(C)N=c1scc(-c2cccs2)n1/N=C/c1ccc(O)c(O)c1O	-21%	?	-7%	-8%	12%	-17%	·	·	·
Cc1c(C)n(C(=O)CSc2nc3ccccc3[nH]2)c2ccccc12	-11%	-3%	14µM*	-3%[0.501 µM]	·	8.9µM*	50µM*	3%[91.9 µM]	35µM*
Cc1nc2cnc(N3CCOCC3)nc2n(Cc2ccc(F)cc2)c1=O	-9%	2%	-9%	-17%	·	0.63µM*	·	·	-12%
COCCCNC(=O)c1ccc2c3c(onc13)-c1ccccc1C2=O	-7%	·	?	1%	7%	13µM*	·	·	50µM*
O=C1NC(=S)N/C1=C/c1ccc(-c2c(Br)cc([N+](=O)[O-])cc2Br)o1	-15%	-9%	-11%	?	·	-29%	·	·	·
O=c1c2ccccc2nc2sc(Nc3ccc(Br)cc3)nn12	·	·	-9%	·	·	·	·	·	·
O=C1C2C3CC(C2C(=O)N1c1cccc(Cl)c1)[C@H](O)C3O (some centres not stated)	-3%	·	-1%	3%	·	-2%	·	·	·
COCCNC(=O)c1onc(CSc2ccc(C)c(C)c2)c1C(=O)O	-2%	15%[0.0737 µM]	0%	-13%	1%	-8%	·	·	·
COc1ccc(-c2nc3cnc(N4CCNCC4)nc3n(Cc3cccc(OC)c3)c2=O)cc1	?	·	?	-23%	·	?	·	·	?
CCCCCc1c2c(cc(O)c1C(=O)O)OC(=O)c1c(cc(OC)cc1C(=O)CCCC)O2	-1%	-8%	-1%	?	10%[56.1 µM]	?	·	·	?
N#Cc1c(-c2ccc(O)cc2)no[n+]1[O-]	·	·	-12%	·	·	·	·	·	·
N#Cc1nc(Nc2ccc(-c3ccccc3)cc2)nc(NC2CCCC2)n1	·	·	·	·	1%	·	·	·	·
CCCCN(C(=O)c1cc2c(s1)CCC2)c1c(N)n(CCC)c(=O)[nH]c1=O	·	·	-38%	-14%	·	·	·	·	·
